Source: PubChem
ALDH1A1 inh = qHTS Assay for Inhibitors of Aldehyde Dehydrogenase 1 (ALDH1A1) | Potency, µM (top dose mostly 75.3 µM), for the others: at the highest dose activity, negative = inhibition, actives largely listed as inhibitors | Purified ALDH1A1, NADH fluorescence, propionaldehyde substrate | AID 1030, 2008 | hit rate 7.3% among 220,000;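 further: potency means the concentration at half of the fitted maximal effect; plate controls were no enzyme wells and a reference inhibitor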
IMPase inh = qHTS Assay for Identifying the Cell-Membrane Permeable IMPase Inhibitors; Inositol monophosphatase 1 (Rattus norvegicus), P97697; AID 901, 2007; CHO-M1 cells, IP1 accumulation, HTRF TR-FRET ratio; 120,000 tested, under 10 active; inhibition (IP1 accumulation), % at 46.1 µM; active means well fitted curve in the direction sought with a large enough effect in the signal ratio, not every such curve was filed as active; inconclusive means small, poorly fitted or top-dose-only effect, or a change in a side signal; inactive means no such curve, though single readings can be large or run the other way; the % refers to the signal ratio;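 further: cells stimulated with carbachol in lithium chloride buffer; plate controls were DMSO basal wells for no effect and reference inhibitor wells for full effect; higher means more IMPase inhibition seen as more IP1 and lower FRET ratio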
Target sequence (P97697 whole entry, looked up): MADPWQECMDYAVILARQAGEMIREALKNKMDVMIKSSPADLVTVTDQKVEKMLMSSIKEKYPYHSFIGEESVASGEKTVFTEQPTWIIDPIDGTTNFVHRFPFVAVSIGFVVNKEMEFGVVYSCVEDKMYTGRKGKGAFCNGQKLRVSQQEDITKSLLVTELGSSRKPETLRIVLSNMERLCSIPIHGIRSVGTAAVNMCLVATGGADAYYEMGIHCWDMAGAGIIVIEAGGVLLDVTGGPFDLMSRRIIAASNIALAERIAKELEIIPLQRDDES
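Measured: the HTRF emission ratio (665/620 nm) plus the 620 nm donor channel, each fitted to the Hill equation to give AC50. Cells were CHO-M1 given compounds up to 46 uM and a 30 min carbachol stimulation at 37C.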
HPGD block = qHTS Assay for Inhibitors of HPGD (15-Hydroxyprostaglandin Dehydrogenase); purified HPGD, NADH fluorescence kinetic, PGE2 substrate; Potency, µM, inactives show top-dose activity change, negative = inhibition, actives largely listed as inhibitors; hit rate 4.3% among 150,000; AID 894, 2007; further: potency means the concentration at half of the fitted maximal effect
Target sequence (P15428 whole entry, looked up): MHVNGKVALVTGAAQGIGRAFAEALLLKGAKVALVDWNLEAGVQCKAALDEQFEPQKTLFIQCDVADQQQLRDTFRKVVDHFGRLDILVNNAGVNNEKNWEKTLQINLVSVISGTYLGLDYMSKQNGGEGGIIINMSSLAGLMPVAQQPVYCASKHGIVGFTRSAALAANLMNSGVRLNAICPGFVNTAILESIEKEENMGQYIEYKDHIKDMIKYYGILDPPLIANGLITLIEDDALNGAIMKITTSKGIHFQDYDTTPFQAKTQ
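20 nM HPGD preincubated 15 min at room temperature with compound in 50 mM Tris-HCl pH 8, 0.01% Tween 20. Started with 1 mM NAD+ and 30 uM prostaglandin E2; NADH fluorescence (360/450 nm) read 5 times over 30-s intervals, last minus first.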
PNC inhibitor = High Content Assay for Compounds that inhibit the Assembly of the Perinucleolar Compartment; AID 2417, 2010; activity change (PNC), negative = inhibition, % at 10 µM; PC3M PTB-GFP, PNC prevalence imaging, 16 h; active compounds read low; hit rate 3.1% among 140,000;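 active means readout at or below -70, meaning at least 70% loss of cells showing the perinucleolar compartment, a nuclear body marking cancer cells; inconclusive means readout between -30 and a set limit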;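 further: plate controls were DMSO wells for no effect and camptothecin positive control wells for full effect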
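Compounds are pinned in duplicate onto adhered PC3M cells stably expressing GFP-tagged PTB and incubated 16 h at 37 C. Cells are then fixed, nuclei stained with Hoechst, and PNC-positive cells counted.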
Luc counter = Counterscreen for Luciferase (Kinase-Glo TM) Inhibition. AID 1379, 2008. Kinase-Glo luciferase, ATP luminescence, 8 min. Potency, µM (top dose mostly 38.3 µM), for inactives: at the highest dose activity change, negative = inhibition, usual class: inhibitors. hit rate 0.28% among 200,000. Luciferin 4-monooxygenase (Photuris pensylvanica), Q27757; active means well fitted inhibition curve with a large enough effect; inconclusive means small, poorly fitted or top-dose-only effect; further: potency means the concentration at half of the fitted maximal effect; nearly all actives have a fitted effect of over 60% in size
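Luminescence was the read-out, taken after 8-minute incubation at ambient temperature. Luciferase turned over luciferin with 10 uM ATP in imidazole pH 7.2 buffer containing KCl, MgCl2, Tween 20 and BSA.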
LMNA splice mod = qHTS Assay for Modulators of Lamin A Splicing | HeLa LMNA splicing GFP/RFP minigene ratio, 48 h | Potency, µM (top dose mostly 46.1 µM), inactives show top-dose ratio change, negative = inhibition, hits mostly inhibitors | hit rate 0.01% among 200,000; active means well fitted inhibition curve with a large enough effect in the signal ratio, with a control signal flat, not every such curve was filed as active; inconclusive means small, poorly fitted or top-dose-only effect, or effect the other way, or a change in a side signal; the % refers to the signal ratio; further: potency means the concentration at half of the fitted maximal effect
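S3 HeLa stable clones carrying a lamin A-EGFP splicing minigene plus DsRed2 were seeded at 600 cells/well in Opti-MEM with 2% FBS, pin-dosed and incubated 48 h at 37°C. Acumen cytometry (488 nm) gave the GFP/RFP total-intensity ratio.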
* hit, by the source's call; [ ] = remark or other dose. Only some compounds are listed: those with a hit (about 10% of all), similar ones and a draw of the others. Unless noted, the call rests on the fitted dose curve; in most records, active means well fitted inhibition curve with a large enough effect (not every such curve was filed as active); inconclusive means small, poorly fitted or top-dose-only effect, or another doubt; inactive means no such curve, though single readings can be large or run the other way. Unless noted, on the % scale 0 is the no-effect control and ±100 the full control effect.

CCOC(=O)c1c(C)[nH]c(-c2csc(N)n2)c1C was read as ALDH1A1 inh 11µM* and Luc counter -9%.
Screening COC(=O)NC(c1ccccc1)c1c[nH]c2ccccc12 (stereo not given) returned ALDH1A1 inh 6%, HPGD block -5% and Luc counter 1%.
`COc1ccc2cc(S(=O)(=O)N3CCCCC3)ccc2c1S(=O)(=O)N1CCCCC1` gave ALDH1A1 inh 0.18µM*, IMPase inh 8, HPGD block -7%, PNC inhibitor inconclusive, Luc counter 5% and LMNA splice mod inconclusive.
Screening Cc1cccc(NC(=O)c2ccc3nc(CCc4ccccc4)oc3c2)c1C returned LMNA splice mod -12%[46 µM].
NC(=S)n1[nH]c(-c2ccc([N+](=O)[O-])cc2)c(N=Nc2ccccc2[N+](=O)[O-])c1=O was read as ALDH1A1 inh inconclusive, Luc counter -1% and LMNA splice mod inconclusive.
For c1ccc(-c2nnc(CSc3nncs3)o2)cc1 the results were ALDH1A1 inh -8%, IMPase inh 6, HPGD block 25µM*, PNC inhibitor inconclusive, Luc counter 0% and LMNA splice mod 10%.
`Cc1cc(C(=O)N2CCCC(CNS(=O)(=O)c3cccs3)C2)nn1C` (stereo not given) gave ALDH1A1 inh 18µM*, Luc counter 1% and LMNA splice mod inconclusive.
For CCOC(=O)CSC1=NC(=O)CS1 the results were ALDH1A1 inh 32µM*, IMPase inh 1, HPGD block 14µM*, PNC inhibitor inconclusive, Luc counter -9% and LMNA splice mod inconclusive.
Screening Cc1nnc(N2CCN(C(=O)Nc3cccc(C(F)(F)F)c3)CC2)c2nn(-c3ccccc3)c(C)c12 returned LMNA splice mod 12%[46 µM].
Screening O=C1CC(N2CCN(c3ccccn3)CC2)C(=O)N1c1ccc(F)cc1 (stereo not given) returned ALDH1A1 inh 2%, Luc counter -2% and LMNA splice mod -1%[9.22 µM].
COc1ccc(NC(=S)NC(NC(=O)c2ccccc2Cl)C(Cl)(Cl)Cl)c([N+](=O)[O-])c1 (stereo not given) was read as ALDH1A1 inh 8.9µM*, IMPase inh 13, HPGD block -17%, PNC inhibitor 2, Luc counter -2% and LMNA splice mod 10%.
`S=c1[nH]nc(-c2cc(-c3ccco3)[nH]n2)n1-c1cccc2ccccc12` gave ALDH1A1 inh inconclusive, IMPase inh 2, HPGD block 11µM*, PNC inhibitor inconclusive, Luc counter 1% and LMNA splice mod 0%.
For COc1cc(Cl)ccc1NC(=S)N(CCCN1CCOCC1)Cc1cn(C)c2ccccc12 the results were ALDH1A1 inh inconclusive, IMPase inh 16, HPGD block inconclusive, PNC inhibitor inconclusive, Luc counter -5% and LMNA splice mod inconclusive.
COC(=O)c1ccc(N=NNc2ccccc2)cc1 was read as ALDH1A1 inh inconclusive, HPGD block 25µM*, PNC inhibitor -21, Luc counter -3% and LMNA splice mod -10%.
Screening CN1[C@@H]2CC[C@H]1CC(OC(=O)c1c[nH]c3ccccc13)C2 (stereo not given in full) returned ALDH1A1 inh 1%, IMPase inh 16, HPGD block -15% and Luc counter 2%[39.9 µM].
For O=C(NNS(=O)(=O)c1ccccc1)c1cccnc1 the results were ALDH1A1 inh 8%[13.5 µM], HPGD block -7% and Luc counter -3%[7.66 µM].
`CC(=O)Oc1ccc2c(C)cc(=O)[nH]c2c1` gave ALDH1A1 inh 9%, IMPase inh -8, HPGD block -4%, PNC inhibitor -114*, Luc counter 13% and LMNA splice mod 8%.
